# Only some compounds are listed: those with a hit (about 19% of all), similar ones and a draw of the others.
# TGFb inhibitor = TGF-b pathway inhibition | Potency, µM (top dose mostly 46.1 µM), without a hit: at the highest dose activity, negative = inhibition, hits mostly inhibitors | HepG2 CAGA-GFP TGF-b/SMAD3 reporter, GFP fluorescence, 18 h; TGF-beta stimulated, 500 pg/mL final | 1.2% of 410,000 active; further: potency means the concentration at half of the fitted maximal effect; on the % scale 0 is the no-effect control and ±100 the full control effect; nearly all actives have a fitted effect of over 65% in size
#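 Inhibition was scored as loss of TGF-beta-induced (500 pg/mL final, 18 hours, 37 degrees C) GFP in HEPG2 cells carrying a CAGA-GFP reporter, in DMEM with 1% FBS. Well GFP was summed per cell; Activity was normalised to unstimulated and stimulated DMSO wells, then concentration-response fitting.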
# TDP1 block = blocks human tyrosyl-DNA phosphodiesterase 1; Q9NUW8; recombinant TDP1, AlphaScreen DNA substrate cleavage; Potency, µM (doses to about 130 µM), inactives show at the highest dose activity change, negative = inhibition, most hits filed as inhibitors; 0.28% of 350,000 active; AID 485290; further: potency means the concentration at half of the fitted maximal effect; on the % scale 0 is the no-effect control and ±100 the full control effect; nearly all actives have a fitted effect of over 40% in size
# Target sequence (Q9NUW8 whole entry, looked up): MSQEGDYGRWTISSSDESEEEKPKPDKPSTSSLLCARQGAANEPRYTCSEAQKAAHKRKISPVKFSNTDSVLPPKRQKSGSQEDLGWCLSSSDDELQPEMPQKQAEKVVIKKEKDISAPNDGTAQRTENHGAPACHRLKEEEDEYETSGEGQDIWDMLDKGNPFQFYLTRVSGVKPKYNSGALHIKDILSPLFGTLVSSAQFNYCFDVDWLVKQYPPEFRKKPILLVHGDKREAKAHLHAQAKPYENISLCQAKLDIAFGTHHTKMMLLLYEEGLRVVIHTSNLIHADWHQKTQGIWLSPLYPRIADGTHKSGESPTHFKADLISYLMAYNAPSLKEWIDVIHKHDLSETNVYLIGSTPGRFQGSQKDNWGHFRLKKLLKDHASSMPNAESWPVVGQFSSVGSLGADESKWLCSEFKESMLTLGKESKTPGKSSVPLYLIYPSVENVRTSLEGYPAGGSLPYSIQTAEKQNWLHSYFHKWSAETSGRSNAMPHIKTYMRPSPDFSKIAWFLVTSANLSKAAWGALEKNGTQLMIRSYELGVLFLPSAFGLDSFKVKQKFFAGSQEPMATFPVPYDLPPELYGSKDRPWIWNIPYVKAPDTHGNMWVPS
#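 Enzyme-compound mixtures sat 15 min at room temperature, followed by a 5 min reaction with 15 nM final substrate and 10 min with AlphaScreen beads. Recombinant human Tdp1 was used at 1 nM final.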
# HepG2 tox = kills HepG2 cells in TGF-b inhibitor counter-screen | HepG2 CAGA-GFP viability, ATP luminescence, 18 h | Potency, µM (top dose mostly 46.1 µM), inactives show at the highest dose activity change, negative = cytotoxicity, actives largely listed as cytotoxic | 0.76% of 410,000 active | AID 588856; further: potency means the concentration at half of the fitted maximal effect
#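 CellTiter-Glo luminescence gave cytotoxicity after 18 hours at 37 degrees C. The cells were HepG2 CAGA-GFP in 1% FBS DMEM, stimulated with 500 pg/mL TGF-beta after compound addition. %Activity was normalised to no-cell wells (complete cell-killing) and DMSO (no toxicity), and curves were fitted and classified.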
# TDP1 cell CPT = growth inhibition of DT40 Tdp1-/-;hTDP1 cells with camptothecin (screen for TDP1 inhibitors) | AID 686979 | 12% of 420,000 active | Potency, µM (series often up to 46.2 µM), for the others: at the top dose activity change, negative = growth inhibition, most hits filed as inhibitors | chicken DT40 Tdp1-/-;hTDP1 cells + 20 nM CPT, ATP luminescence, 48 h; further: potency means the concentration at half of the fitted maximal effect; on the % scale 0 is the no-effect control and ±100 the full control effect; nearly all actives have a fitted effect of over 55% in size
#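 Chicken DT40 Tdp1-/- cells stably complemented with human TDP1 were seeded at 400 cells/well in medium containing 20 nM camptothecin, exposed to pin-transferred compounds, and grown at 37 °C for at least 48 hr. Viability was read as ATP luminescence.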
# IL1B secr inh = inhibitors of inflammasome signaling (IL-1 beta secretion). THP-1 LPS/ATP IL-1B secretion, AlphaLISA, 16 h; hits give low values. activity change, % at 57.5 µM. 4.7% of 360,000 active; in the data active means activity change below about -50%; inconclusive means mostly about -30% to -49%; further: on the % scale 0 is the no-effect control and ±100 the full control effect
#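 THP-1 cells pretreated 1 hr with compounds (up to 57.5 uM final), then stimulated with LPS (250 ng/mL final) plus ATP (1.25 mM final); secreted IL-1B measured by AlphaLISA after 16 hr, decreased signal indicating inhibition.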
# TDP1 cell noCPT = qHTS for Inhibitors of human tyrosyl-DNA phosphodiesterase 1 (TDP1): qHTS in cells in absence of CPT | DT40 Tdp1-/- hTDP1 cells, no CPT, ATP luminescence, 48 h | Potency, µM (doses to about 46.2 µM), without a hit: at the highest dose activity change, negative = growth inhibition, usual class: inhibitors | 15% of 420,000 active; further: potency means the concentration at half of the fitted maximal effect; on the % scale 0 is the no-effect control and ±100 the full control effect; nearly all actives have a fitted effect of over 55% in size
#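 Chicken DT40 Tdp1-/- cells stably complemented with human TDP1 were seeded at 400 cells/well with DMSO in place of 20 nM camptothecin. After compound pinning, cells grew at least 48 hr at 37 °C; viability read by CellTiter-Glo luminescence.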
# * hit, by the source's call; ? = inconclusive; / = no result given; [ ] = dose if it differs, or a comment. Unless noted, the call rests on the fitted dose curve; in most records, active means well fitted curve in the direction sought with a large enough effect; inconclusive means small, poorly fitted or top-dose-only effect, or another doubt; inactive means no such curve, though single readings can be large; an effect the other way counts as inactive or inconclusive.
SMILES,TGFb inhibitor,TDP1 block,HepG2 tox,TDP1 cell CPT,IL1B secr inh,TDP1 cell noCPT
c1csc(-c2csc3nc(CN4CCOCC4)nc(NCc4ccc5c(c4)OCO5)c23)c1,-17%,8%,-37%,23µM*,-26,?
CCCCCCCCCCC/C=C\C(C)(C)/C=C\CCCC(=O)O,/,9%[56.1 µM],/,-1%[4.12 µM],/,-25%[4.12 µM]
COc1cc(/C=N\Nc2nc3ccccc3o2)cc(OC)c1OC,-26%,8%,-33%,?,?,?
Cc1ccc(N2C(=O)CCSC23C(=O)N(Cc2ccccc2)c2ccccc23)cc1F (configuration not stated),?,2%,-61%,21µM*,/,12µM*
Cc1ccc(C)c(CN2CCN(c3ncccn3)CC2)c1,-1%,/,-2%,20%,-8,-15%
CCOC(=O)CC(NC(=O)CCc1c(C)nc2c(c(C)nn2-c2ccc(C)c(C)c2)c1C)c1ccc(C)cc1 (configuration not stated),5%,1%,3%,-1%,/,?
COc1ccc(Cl)cc1NS(=O)(=O)c1cccc(C(=O)NC2CCN(Cc3ccccc3)CC2)c1,?,/,-19%,?,-57*,?
CCCCn1c(O)c(N=NC(=O)c2ccco2)c2ccccc21,?,0%,-18%,?,-11,18µM*
COc1ccc(OC)c(COC(=O)c2cc([N+](=O)[O-])ccc2N2CCOCC2)c1,2%,3%[56.1 µM],5%,7.3µM*,44,4.1µM*
COc1cc(/C=N/Nc2ccc(C(=O)O)cc2)cc(OC)c1OC,3%,0%,4%,-2%,0,-20%
Nc1c(Cl)cc(C2=NCCn3c2c2ccc(C(F)(F)F)cc2[n+]3[O-])cc1Cl,-1%,5%,-17%,?,24,?
Cc1ccc(NS(=O)(=O)c2ccc(C3CCCCC3)cc2)cc1,13µM*,-3%,10µM*,?,0,?
COc1ccccc1CNC(=O)c1cc2sccc2n1Cc1ccc(Cl)cc1,-7%,6%,-2%,?,/,?
COc1ccccc1CCC(=O)N1CCOc2c(cc(-c3cnc4ccccc4c3)cc2OC)C1,/,/,/,15%[9.04 µM],/,-22%
CC(=O)NCCNc1cc(-c2ccccc2C)ncn1,/,/,/,13%,/,16%
CCc1ccc(N(CC(=O)NC(C)(C)C)C(=O)CNC(=O)c2cccs2)cc1,-25%,-3%[0.0935 µM],-17%,-3%,-3,0%
CC(C)(C)NC(=O)CN(Cc1cccs1)C(=O)CCN1CCc2ccccc21,?,1%,-20%,?,7,-21%
c1cncc(OC2CCN(Cc3ccc4c(c3)CN(Cc3nc5ccccc5s3)CCO4)CC2)c1,/,/,/,5%[9.04 µM],/,-13%
NS(=O)(=O)c1ccc(N2N=C(c3ccccc3)CC2c2cccc(F)c2)cc1 (configuration not stated),?,-2%,-83%,?,?,-23%
CCCCN1CC(c2nc3ccccc3n2CCCCOc2ccc(C)c(C)c2)CC1=O (configuration not stated),11µM*,6%,-103%,10µM*,/,7.3µM*
COc1cc(NC(=O)CCl)ccc(=O)c1,?,/,0.71µM*,13µM*,-14,18µM*
COc1cccc(Cn2c(=O)n(CC3CCC(C(=O)N4CCCCC4)CC3)c(=O)c3sccc32)c1 (configuration not stated),?,7%,-30%,?,/,?
CCN(C(=O)Cn1cc(C(=O)c2ccc(F)cc2)c(=O)c2ccc(C)nc21)c1cccc(C)c1,-32%,-2%,-2%,16µM*,/,?
COc1ccc(-c2csc3ncnc(Nc4ccc(O)cc4)c23)cc1,-11%,/,-8%,?,0,?
Cc1cc(NC(=O)c2ccc(F)cc2)n(-c2ccccn2)n1,-5%,0%,-22%,?,-68*,?
Cc1ccc(CNC(=O)NC2COc3ccccc3C2)cc1 (configuration not stated),?,5%,1%,-10%,/,-22%

# High-throughput results: PubChem, National Center for Advancing Translational Sciences (NCATS)
